Data reported in ChEMBL document CHEMBL4513216, “Probing the Open Global Health Chemical Diversity Library for Multistage-Active Starting Points for Next-Generation Antimalarials” (ACS Infect Dis, 2020).
The whole screen tested about 69,000 compounds, of which about 8,600 (12%) showed an effect of 50% or more. For the sample, strong results were picked, then their nearest neighbours and some compounds at random.

test system: Plasmodium berghei; experiment: Screen against P. berghei liver stage (PbLuc), transformed with Luciferase, at 10uM; format: functional, HepG2; settings: tested at 10 uM

SMILES	INHIBITION [%]
Cc1nsc(NC(=O)N2CCc3sccc3C2)n1	24.1
Cc1ncc2c(n1)CN(CC(O)COc1ccc(C#N)cc1)CC2 (stereo not drawn)	-78
CCOC(=O)NC1CCCN(c2cncc(Br)c2)C1 (stereo not drawn)	35.9
Cc1cccc(N2CCOCC3(C2)CN(c2cccnc2)C(=O)CO3)n1 (stereo not drawn)	41.4
CNc1nc2c(c(C(=O)N3CCCC3)n1)CN(Cc1ccco1)CC2	17.2
CC1(C(=O)N2CCSCC2)CNCCO1 (stereo not drawn)	34.825
CNc1cc(C)nc(N2Cc3cnn(Cc4ccc(F)cc4)c3C2)n1	75.1
COCCN1CC[C@@H]2O[C@@H](COCC(=O)N3CCCC3)CC[C@@H]21	-23.2
CC(O)CN1CCN(C(=O)c2cccc3[nH]ncc23)CC1 (stereo not drawn)	-31.8
CC(C)COCCCNC(=O)NC(C)c1ccc(-n2cncn2)cc1 (stereo not drawn)	-12.3
CC(C)c1nc(C2CCCN2Cc2ccccc2C#N)no1 (stereo not drawn)	22.5
Nc1cc(C(=O)N2C[C@@H]3CC[C@H]2CN(Cc2cccnc2)C3)ccn1	4.64
COC(=O)COc1c(F)cc(Br)cc1C(C)=O	8.24
CN(C)c1ccc(CNC2(c3ccc(F)cc3)CCOCC2)cc1F	55.6
CC(=O)N1CCn2c(COCc3csc(C)n3)cnc2C1C (stereo not drawn)	-14.8
CCN1C[C@H]2CCN(C(=O)c3cc[nH]n3)CC[C@H]2S1(=O)=O	63.5
CN(CCC#N)C(=O)C(C)(C)Oc1ccc(C(N)=O)cc1	25.3
O=C(CCc1c(F)cccc1F)N1CCCCC1Cn1cccn1 (stereo not drawn)	15.6
CN(Cc1cnn(C)c1)C(=O)NCc1cc(Br)cs1	34.95
CN(C)[C@@H]1CCN(C(=O)Cc2cccs2)[C@H]1Cc1ccncc1	74.2
COC(=O)N1CCC(NC(=O)c2cc(S(N)(=O)=O)ccc2C)CC1	14.6
CC(=O)NCC(=O)N1CCN(Cc2ccncc2)c2ncccc2C1	76.5
CC(=O)N1CCC2(CC1)CNc1ccc(F)cc12	36.2
O=C(CN1CCC(c2ccnn2CCO)CC1)NCc1ccco1	58.5
CS(=O)(=O)NC1CCN(Cc2coc(-c3ccccc3)n2)CC1	30.4
COCC(=O)NCC1(COc2cccnc2)C[C@@H](O)[C@@H](O)C1 (stereo partly drawn)	57.4
CCc1n[nH]c(C2CN(C(=O)c3nc(C)ncc3Cl)CCO2)n1 (stereo not drawn)	37.5

SMILES	INHIBITION [%]
Cc1cc(C(F)(F)F)cc(N2C[C@@H](CN3CCOCC3)[C@@H](CO)C2)n1	53.2
Cc1cccc(C)c1Nc1noc2c1CN(C(=O)c1c[nH]nc1C)CC2	18.34
CCc1nnc(N[C@H](C)c2cccc(OC)c2)o1	8.48
CO[C@H]1CCN(c2nnc(C)s2)C[C@@H]1Cc1ccccc1	-13.7
COc1ccc(OC2CCN(C(=O)c3cnc(C)s3)CC2)cc1	30.8
CCNC(=O)N1CCc2ccc(NC(=O)NCCOCC)cc21	-26.8
Cc1ccccc1CN(CCN(C)C)Cc1ncc[nH]1	3.96
CNC(=O)c1cccc(CCNc2ccc(C#N)cn2)c1	-11
CCN(CC)C(C(=O)Nc1ccc2c(c1)CCC(=O)N2)c1ccccc1 (stereo not drawn)	56.8
COc1cn(CC(=O)N2CCC(c3ccccc3)CC2)c(C)cc1=O	12.4
CCn1cnnc1CNC(=O)N1CCC(C)CC1	-13.5
CCCn1cc(-c2cc(C(=O)N(C)C)c3ccc(C)cc3n2)cn1	8.845
CN(Cc1cccnc1)C1CC2(CCN(c3ncc(F)cn3)CC2)C1	49.1
CCN1CCN(c2ccc(C(=O)NCCn3ccnc3)cc2F)CC1	38.8
CCn1cc(NC(=O)CCc2ccc3c(c2)OCCCO3)cn1	55.5
Cc1cc(NC(=O)C2CCN(c3nnc(C)c(C)c3C#N)CC2)no1	19.4
O=C(Nc1ccc(-c2nnc[nH]2)cc1)C1CCN1Cc1ccccc1 (stereo not drawn)	-17.3
N[C@@H]1c2ccccc2C2(CCN(C(=O)c3ccc(Cl)cn3)CC2)[C@H]1O	37.1
CS(=O)(=O)NCC1CCCN(C(=O)COCc2ccccc2)C1 (stereo not drawn)	32.6
COc1cc(C(=O)Nc2c(C)noc2C)ccc1C	18.6
COCCN1CCc2ncnc(OC(C)C)c2CC1	37.5
Fc1ccc(-c2nnc(CN3CCCC3Cn3cccn3)o2)cc1 (stereo not drawn)	11.6
Cc1ncc(-c2ccnc(N[C@@H](C)CO)n2)c(C2CCCCC2)n1	47.1
CS(=O)(=O)N1CCCC12CCCN(C(=O)c1ccncc1)C2 (stereo not drawn)	10.7
O=C(c1cc[nH]n1)N1CCc2c(nc(N3CCCCC3)[nH]c2=O)C1	3.91
Oc1nnc(-c2cccs2)c2sc(N3CCCCC3)nc12	54.3
